In ChEMBL document CHEMBL4513216, “Probing the Open Global Health Chemical Diversity Library for Multistage-Active Starting Points for Next-Generation Antimalarials” (ACS Infect Dis, 2020):
Out of some 69,000 compounds screened, about 8,600 (12%) showed an effect of 50% or more. For the sample, strong results were picked, then their nearest neighbours and some compounds at random.

Tested on: Plasmodium berghei
Experiment: Screen against P. berghei liver stage (PbLuc), transformed with Luciferase, at 10uM
Assay type: functional, HepG2
Conditions: tested at 10 uM

| Structure (SMILES) | INHIBITION |
| --- | --- |
| O=C(CCN1CCCC(CO)(CC2CC2)C1)NCc1cccc(Cl)c1 (centres undefined) | 4.66% |
| COc1ccc(OC)c(C(C)NC(=O)c2nn(C)c(C)c2Br)c1 (centres undefined) | -1.84% |
| CC(C)(CNC(=O)c1ccc(Cl)o1)NC(=O)OC(C)(C)C | -60.9% |
| CC(C)c1nccn1C1CCCN(C(=O)c2ccc3c(c2)COC3)C1 (centres undefined) | -49.5% |
| CC(NCC1CCS(=O)(=O)CC1)c1cccc(OC(F)F)c1 (centres undefined) | 2.97% |
| N#Cc1ccc(CNc2cccc(C(=O)N3CCOCC3)c2)cc1 | 24.2% |
| CCn1c(SCC(N)=O)nnc1-c1csc2c1CCCC2 | 25.8% |
| O=C(Nc1ccc(F)cc1)N1CCC2(CCC(=O)N(C3CC3)C2)CC1 | 31.6% |
| COc1c(CNC2CCSc3ccc(F)cc32)c(C)nn1C (centres undefined) | 75.2% |
| COc1cccc(-c2nnn(C3CCN(CC(F)(F)F)C3=O)n2)c1 (centres undefined) | -73.4% |
| COc1cccc(OC)c1CN1CC(O)CN(S(C)(=O)=O)CC1=O (centres undefined) | 46.4% |
| CC(C)CN1CC(C(=O)NCc2ccnc(-n3cccn3)c2)CC1=O (centres undefined) | 27.357% |
| CS(=O)(=O)NCCC(=O)N1CCN(S(=O)(=O)c2ccc(Br)cc2)CC1 | 11.8% |
| Cc1cc(C(=O)N2CCC(CCn3cccn3)CC2)c(C)o1 | 39.5% |
| CC(=O)N1N=C(c2ccccc2)OC1C(=O)NCC(=O)OC(C)(C)C (centres undefined) | 28.3% |
| CC(C)(O)CN1CCN(C(=O)c2ccc(Cl)c3cccnc23)CC1 | 36.9% |
| Cc1ccnc(SCC(=O)Nc2csc3nc(=O)c(C)nn23)n1 | 72.8% |
| O=C1CO[C@@H]2CN(C3CCOCC3)C[C@H]2N1Cc1ccncc1 | 73.6% |
| Cc1ncc(CNCC(=O)NC2CCCCC2)n1-c1ccccc1 | 65% |
| CC1(C)CC(N(Cc2ccccc2)Cc2ncc[nH]2)CC(C)(C)N1 | 10.26% |
| CN(c1cccnn1)[C@@H]1CC[C@@H]2CN(Cc3cccc(C(=O)O)c3)C[C@@H]21 | 30.6% |
| Cc1csc(CNC(=O)N2CCCC(c3nncn3C)C2)n1 (centres undefined) | -23.9% |
| NC(=O)NCC(=O)N1C[C@@H]2CC[C@H]1CN(Cc1cscn1)C2 | 7.3% |
| c1ccc(CCCN2CCN(CCn3cncn3)CC2)cc1 | 15.1% |
| CC(C)(C)OC(=O)N1CCCN(Cc2ccon2)c2ccccc21 | 83.6% |
| CC(NC(=O)CCn1cccn1)c1ccc(-n2ccnn2)cc1 (centres undefined) | 10% |
| CCc1ncc(C(=O)N2CCCN(C3CCCCC3)CC2)cn1 | 37.7% |

| Structure (SMILES) | INHIBITION |
| --- | --- |
| CCN1CC(c2ccccc2)CC2(CCN(Cc3ncc[nH]3)CC2)C1 (centres undefined) | 42.1% |
| Cc1ccc(-c2ccc(C3CNCCO3)nc2)cc1 (centres undefined) | 91.6% |
| CCc1cnc(N2C[C@@H](NC(=O)c3cscn3)[C@H]3COC[C@H]32)nc1 | -82.5% |
| N#Cc1ccc(OCCn2cccn2)cc1 | 15.7% |
| Cc1cc(C(=O)NS(C)(=O)=O)ccc1I | 52% |
| COCCCN1C(=O)CC[C@H]2CN(Cc3cc4ccccc4o3)CC[C@H]21 | 73.9% |
| O=C(NCCc1ccccc1)N1CCCCC1C1OCCO1 (centres undefined) | 25.7% |
| COc1cccc(C(=O)NS(=O)(=O)c2cccc(C#N)c2)c1 | 38.8% |
| CC(C)c1n[nH]c(C2CN(C(=O)c3cc(C4CC4)[nH]n3)CCO2)n1 (centres undefined) | -20.2% |
| COc1cc(C(=O)Nc2c(C)noc2C)ccc1C | 18.6% |
| O=C(c1cccs1)N1CCc2c(nc(N3CCCCC3)[nH]c2=O)C1 | 37.6% |
| c1ccc(-n2cc(CN3CCCC3Cn3cncn3)nn2)cc1 (centres undefined) | 50.3% |
| Cc1cc2ccncc2n1CC1(O)CCN(C(=O)c2ccccn2)CC1 | 18.3% |
| Cc1noc(C(C)C)c1C(=O)NCc1ccc2c(c1)OCCO2 | -28.4% |
| COc1c(C2CCCN2C(=O)c2ccc3[nH]cnc3c2)c(C)nn1C (centres undefined) | -2.19% |
| O=C(c1cscn1)N1CCc2ncc(Cn3cncn3)n2CC1 | 38.1% |
| COc1ccccc1OC1CCN(c2nc(N)nc3[nH]cnc23)CC1 | -18.8% |
| Cc1nc(CN(C)C2CCCN(c3cccnn3)C2)oc1C (centres undefined) | -21.8% |
| O=C(c1cc2ccccc2[nH]1)N1CCC(Nc2cccnn2)CC1 | 31.2% |
| Clc1ccccc1CCn1ccnc1-c1cn(C2CCNCC2)nn1 | 22.4% |
| CCc1nc(CN(C)C2CCN(CC(=O)N(C)C)C2)no1 (centres undefined) | 24% |
| O=C1COc2cc(C(=O)NCc3ccc(Cl)s3)ccc2N1 | 16.8% |
| COc1c(C2CCCN2C(=O)c2scnc2C)c(C)nn1C (centres undefined) | 25.1% |
| O=C(c1ncccn1)N1CCC[C@]2(C[C@@H](Oc3ncccc3F)CO2)C1 | -2.17% |
| CC(C)c1nc(C2CCCN(c3nccc(N4CCCC4)n3)C2)no1 (centres undefined) | 23.1% |
| CC(C)CS(=O)(=O)N1CCC2(CN(c3cccc(F)c3)C(=O)CN2C)C1 (centres undefined) | 55.5% |
| CNCCNc1nccc(-c2cn(C)nc2C)n1 | 19.4% |
